Results from the supplement of paper PMC4466140.

Key:
Assay in all cases: SPOT peptide array binding signal intensity (averaged, normalized) (arbitrary units (background-subtracted, floor 0; scale differs between SH3 domains)); higher = stronger binding of the SH3 domain to the peptide
[1] = molecular target: ScBbc1
Summary of the method: (§1)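 Binding signal refers to normalized, background-subtracted spot intensity averaged over replicates, expressed in arbitrary units that differ between domains. GST-fused SH3 domains from four yeast species were incubated at 10 μg/ml overnight at 4°C on cellulose membranes of synthetic 15-mer peptides with cysteines replaced by serines. Bound protein was detected with anti-GST antibody, an HRP anti-mouse secondary and luminol, and quantified with Genespotter.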

[2] = molecular target: ScBem1-D1
Summary of the method: as §1

[3] = molecular target: ScBzz1-D1
Summary of the method: as §1

[4] = molecular target: ScBzz1-D2
Summary of the method: as §1

[5] = molecular target: ScCyk3
Summary of the method: as §1

[6] = molecular target: ScFus1
Summary of the method: as §1

[7] = molecular target: ScHof1
Summary of the method: as §1

[8] = molecular target: ScHse1
Summary of the method: as §1

[9] = molecular target: ScLsb1
Summary of the method: as §1

[10] = molecular target: ScLsb2
Summary of the method: as §1

[11] = molecular target: ScLsb3
Summary of the method: as §1

[12] = molecular target: ScLsb4
Summary of the method: as §1

[13] = molecular target: ScMyo3
Summary of the method: as §1

[14] = molecular target: ScMyo5
Summary of the method: as §1

[15] = molecular target: ScNbp2
Summary of the method: as §1

[16] = molecular target: ScPex13
Summary of the method: as §1

[17] = molecular target: ScRvs167
Summary of the method: as §1

[18] = molecular target: ScSho1
Summary of the method: as §1

[19] = molecular target: ScSla1-D1-D2
Summary of the method: as §1

[20] = molecular target: ScSla1-D3
Summary of the method: as §1

[21] = molecular target: SpAbp1-D1
Summary of the method: as §1

[22] = molecular target: SpBbc1
Summary of the method: as §1

[23] = molecular target: SpBzz1-D1
Summary of the method: as §1

[24] = molecular target: SpBzz1-D2
Summary of the method: as §1

[25] = molecular target: SpCyk3
Summary of the method: as §1

[26] = molecular target: SpHof1
Summary of the method: as §1

[27] = molecular target: SpHof1-2
Summary of the method: as §1

[28] = molecular target: SpHof1-3
Summary of the method: as §1

[29] = molecular target: SpHse1
Summary of the method: as §1

[30] = molecular target: SpLsb1
Summary of the method: as §1

[31] = molecular target: SpLsb4
Summary of the method: as §1

[32] = molecular target: SpMyo1
Summary of the method: as §1

[33] = molecular target: SpNbp2
Summary of the method: as §1

[34] = molecular target: SpPex13
Summary of the method: as §1

[35] = molecular target: SpRvs167
Summary of the method: as §1

[36] = molecular target: SpSla1-D1-D2
Summary of the method: as §1

[37] = molecular target: SpSla1-D3
Summary of the method: as §1

B1: unnamed (peptide)
chain: GKFIPSRPAPKPPSS
- SPOT peptide array binding signal intensity [1]: 552
- SPOT peptide array binding signal intensity [2]: 1
- SPOT peptide array binding signal intensity [3]: 39
- SPOT peptide array binding signal intensity [4]: 25
- SPOT peptide array binding signal intensity [5]: 2
- SPOT peptide array binding signal intensity [6]: ≤ 0
- SPOT peptide array binding signal intensity [7]: 8.25
- SPOT peptide array binding signal intensity [8]: 74
- SPOT peptide array binding signal intensity [9]: 175
- SPOT peptide array binding signal intensity [10]: 161
- SPOT peptide array binding signal intensity [11]: 508
- SPOT peptide array binding signal intensity [12]: 13.5
- SPOT peptide array binding signal intensity [13]: 3530
- SPOT peptide array binding signal intensity [14]: 3480
- SPOT peptide array binding signal intensity [15]: 5410
- SPOT peptide array binding signal intensity [16]: 1460
- SPOT peptide array binding signal intensity [17]: 274
- SPOT peptide array binding signal intensity [18]: 66.5
- SPOT peptide array binding signal intensity [19]: 652
- SPOT peptide array binding signal intensity [20]: 156
- SPOT peptide array binding signal intensity [21]: 187
- SPOT peptide array binding signal intensity [22]: 46.5
- SPOT peptide array binding signal intensity [23]: 735
- SPOT peptide array binding signal intensity [24]: 9.5
- SPOT peptide array binding signal intensity [25]: 5
- SPOT peptide array binding signal intensity [26]: 77.5
- SPOT peptide array binding signal intensity [27]: 33
- SPOT peptide array binding signal intensity [28]: 94.8
- SPOT peptide array binding signal intensity [29]: 180
- SPOT peptide array binding signal intensity [30]: 98.8
- SPOT peptide array binding signal intensity [31]: 600
- SPOT peptide array binding signal intensity [32]: 2900
- SPOT peptide array binding signal intensity [33]: 850
- SPOT peptide array binding signal intensity [34]: 22
- SPOT peptide array binding signal intensity [35]: 90
- SPOT peptide array binding signal intensity [36]: ≤ 0
- SPOT peptide array binding signal intensity [37]: 3.5
